For 31 compounds, INHIBITION results are on record in ChEMBL document CHEMBL4513216, “Probing the Open Global Health Chemical Diversity Library for Multistage-Active Starting Points for Next-Generation Antimalarials” (ACS Infect Dis, 2020).

The whole screen tested about 69,000 compounds, of which about 8,600 (12%) showed an effect of 50% or more. The sample as a whole holds a higher share of strong results than the screen did.

The assay has as its system Plasmodium berghei. Kind of assay: Screen against P. berghei liver stage (PbLuc), transformed with Luciferase, at 10uM. Format: functional, HepG2. As to conditions: tested at 10 uM.
As for `CN(CCC(O)c1ccccc1)Cc1ccccc1C#N` (stereo unspecified), the INHIBITION stood at 41.1%.
With `O=C(O)[C@@H]1CN(C(=O)CSCCN2CCCC2)C[C@H]1c1ccccc1`, the INHIBITION came to 39.3%.
As for `Cc1cnc(N)nc1NCCSCc1[nH]cnc1C`, the figure is 39.1%; as for `O=C(c1ccc2ccc(N3CCN(CC4CC4)CC3)n2c1)N1CCCO1`, 40.8%; as for `COC(C)(CNS(=O)(=O)c1cnn(C)c1)c1ccccc1F` (stereo unspecified), -19.1%.
As for `CC(=O)N(Cc1noc(C)n1)C1CCN(Cc2ccc(C#N)cc2)C1` (stereo unspecified), the figure is 27.4%; as for `CN1C(=O)CO[C@H]2CCN(C(=O)Cc3ccc4c(c3)CCCC4)CC[C@@H]21`, 10.65%; as for `COCc1cc(N2CCc3onc(-c4cccc(OC)c4)c3C2)ncn1`, 82.2%.
On to `COc1ccc(CCN2CC(NCc3ncc[nH]3)CC2=O)cc1` (stereo unspecified), for which the INHIBITION worked out at -5.19%.
Take `CN(C)S(=O)(=O)N1C[C@H]2CCC[C@@]2(COc2cccnc2)C1`: the INHIBITION is reported as -16.9%.
As for `CCOc1ccc(NC(C)c2nnnn2-c2ccccc2)cc1CO` (stereo unspecified), the figure is 20.9%; as for `CN(C)c1ccc(C(CNS(=O)(=O)c2cccs2)N2CCCC2)cc1` (stereo unspecified), 67.6%.
As for `CCS(=O)(=O)N1Cc2ncn(CC3CC3)c2C(COC)C1` (stereo unspecified), the figure is 11.5%; as for `CC(C)NC(=O)[C@@H](NC(=O)N1CCN(c2ccc(Cl)cc2)CC1)C(C)C`, 65.5%; as for `CNC(=O)CCS(=O)(=O)Cc1coc(-c2ccc(F)cc2)n1`, 7.43%.
As for `CN(Cc1ccc(O)cc1)C(=O)NC1CCCN(c2ncccn2)C1` (stereo unspecified), the figure is 18.9665%.
On to `COC(=O)CCSc1nncn1-c1ccc(OC)nc1`, for which the INHIBITION turned out to be 22.6%.
As for `Cc1ccoc1C(=O)N1CCOCC2(CCN(c3ncccn3)C2)C1` (stereo unspecified), the figure is -19.9%; as for `Cc1cc(CN2CC[C@H]3C(=O)N(c4ccccc4)CCO[C@H]3C2)no1`, -33.5%.
Consider `CCN(CC)CCNC(=O)c1cnc(C(C)(C)C)s1`, for which the INHIBITION is recorded as 4.88%.
To `c1ccc(-c2nn3c(CN4CCOCC4)nnc3s2)nc1` belongs 25.9%; to `CN(C(=O)c1ccc(Cl)c(S(C)(=O)=O)c1)c1ccccc1`, 5.91%; to `Cc1cc(C)c(C(=O)N2CCOC(c3cccs3)C2)c(=O)[nH]1` (stereo unspecified), -18.6%.
As for `O=S(=O)(c1cncc(F)c1)N1CCC2(CCOC2)C1` (stereo unspecified), the figure is -15.4%; as for `Cc1ccccc1-n1c(C)cc(=O)[nH]c1=O`, 33.4%; as for `CCCC(C)C(=O)Nc1ccc(OC)nc1N1CCN(C(C)=O)CC1` (stereo unspecified), 29.4%.
To `CC(C)=CCN1CCN(Cc2cc(C)n[nH]2)CC1CCO` (stereo unspecified) belongs 26.6%; to `CC(C)N(C)C(=O)c1ccc(Cl)c(NC(=O)CCN2C(=O)CCC2=O)c1`, 35.2%; to `Cc1ccc(S(=O)(=O)Nc2ccc(=O)n(C)c2)c(Br)c1`, 77%.
`Cc1noc([C@H]2CC[C@@H]3[C@@H](CCN3S(C)(=O)=O)O2)n1`: the INHIBITION worked out at 7.12%.
Consider `CN(C)CCCNC(=O)c1cc(-c2ccc3c(c2)CCO3)n[nH]1`, for which the INHIBITION worked out at 54.5%.
